# Laboratory results from the supplement of paper PMC10105736.
# Unmarked numbers belong to inactive results.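 Rule for the calls: active = MAPPIT score above the 99th percentile of random reference set scores in the same batch; inactive = at or below it.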
# B1: EMC8-9 (protein)
# chain: MCDYKVSERAYAKLIFHAAKYPHQAVNGLLLAEKTSKGSQVEIVDAIPLFHQCLYVTPMAEVALMLIDAHAEREGLVIAGYYAAPENFYDNQVDKTPAAKIADKIQENFKNACFVVVDNKLMTLQHDRAAIQVFNCPGDSGARWSKAKFTLSQASDTLEGVSLLLKRGAMRDLVDFDNHLDNPDKNWTNDFLNQPLNDLQKLY
# B2: Obp84a (protein)
# chain: MYSALVRACAVIAFLILSPNCARALQDHAKDNGDIFIINYDSFDGDVDDISTTTSAPREADYVDFDEVNRNCNASFITSMTNVLQFNNTGDLPDDKDKVTSMCYFHCFFEKSGLMTDYKLNTDLVRKYVWPATGDSVEACEAEGKDETNACMRGYAIVKCVFTRALTDARNKPTV
# B3: RFeSP (protein)
# chain: MMNAVSRAYVRGGAQVLSTGLKASGVAVNSMANRQAHTDLQVPDFSAYRRESVKDSRRRNDTAEERKAFSYLMVGAGAVGGAYAAKGLVNTFIGSMSASAEVLAMAKIEIKLSDIPEGKSVTFKWRGKPLFIRHRTAAEIETERNVPTSTLRDPEADDQRVIKPEWLVVIGVCTHLGCVPIANAGDWGGYYCPCHGSHYDASGRIRKGPAPLNLEVPTHEFPNEGLLVVG
# B4: Snapin (protein)
# chain: MDSDSTVTSLEENTENFCTNPTRDILAEGITNLFKPTIERLDERVASTIQLQAELRGQLDALAAQLRDIEKAQSQIPEFADKVKELLNVKHKVTVISNVLVTSQERLTGLHKLIEKEQRRRQALLDSALSTNIS
# B5: Pcl (protein)
# chain: MMNNHFHLQHDHPPQNVAHPFMQQPSTAVPSAPPATYGYLAQPAGQQPQWMTTTYQILPPSVGPATVAKRYYATTGPQTTHPTHPSTIQITNSFAQQSTPPKQQAATSCSPFKANNIRIISTAPSVYSLNKPPQEAHSTYAPVQSYYLPSGGGQTAGQINLLAASGTGKQLQPPPLVPVTNSTSPPSTVVLDRINICINNHYTETPTSLSSSLTTAQQPSPIIPAIQHKAILPLIDSSTADSSSCSSSSVSSSSYSGTATTSAAVVIVDEPDSTTTTPQTPPTTPEAMSSPGKSSPSPPLLATQSLLKGVNSMKPSFKTVEAAPPTPPTPPSPPPPPPAPPVAAPSPAVTYALQEDVFIKCNDGRFYLGTIIDQTSDQYLIRFDDQSEQWCEPDKLRKLGGGSSITAGGGGASTTESTNTSPSGPMCVACKRSDIEDVVEICERCGRGYHRGCTVEIVTGSGIWSCKRCAKPMKMQQPVSHKITKPAGICRQLPYHADKLSWDEKHRVNEEQIYCYCGKPGKFDHNMLQCCKCRNWFHTQCMQNFKKKLLRGDMFFVFCCTVCNNGIEFVRRMQIEWVDVLHIALYNLRKHQHQKYHHLLNDIWPFILEQRHQLPICEKWRTLPETALMERLKQTLKDYSDRFVCGREFKRAPAFYALRHSGPPHIPKVFLEPHEELSDELLEKRFKLMLMPEEPDEGANELPKRVPKDVYEFNTDEDDPVETSEDEIPIKQIIEKAKKQAAQKADKHDELPLKPDLADDNANDGDPGKLPAPIPPLLDANSSRKRKAFRLSKRYDNSRNHCDLSSDENSSSSRGTSSLDLIIPPPVNFLGRNNPFLMATPKKASQGRSISVGTGVGVNGIINSIFKLKGTSKEQPRMVRTIKRRLSAKDITIGPNQEVRRRRTRRLTTAIEVISTTTINPIPSHYLPIYAKDLQPPAPPMGKPTHGRLLRQRPQKQSPSQSRRNSTSSTATSSSSNGIGAPGHSMLDLKQSVNKYFGGAMNRIDAGEPFAIRAKRRMGNGQVQYLVEWGGDTATTAIGLLGN
# B6: eIF3f1 (protein)
# chain: MSALNLTVRVHPVVLFQVVDAFERRNADSHRVIGTLLGSVDKGVVEVTNCFCVPHKEHDDQVEAELSYALDMYDLNRKVNSNESVVGWWATGNDVTNHSSVIHEYYARECNNPVHLTVDTSLQGGRMGLRAYVCIQLGVPGGKSGCMFTPIPVELTSYEPETFGLKLLQKTVGVSPAHRPKTVPPMLDLAQISEASTKLQSLLDLILKYVDDVIAHKVTPDNAVGRQLLDLIHSVPHMTHEQFTQMFNANVRNLLLVITLSQLIKTQLQLNEKLTFLPTA
# B7: BomBc1 (protein)
# chain: MKCLILSFAIFVVLASQATAGNVIIGGVCQDCSPPVAENVVVGGQSYRTGRPGQGTVYINSPGAYLGALDGPIRRTGAGGGGGGGAQYPDGYSGRLPGGTYLHNKDCVGCSISGGGD
# B8: Membrin (protein)
# chain: MESLYHQTNNVVKDIERDFQRLSQLSAQESLDVENGIQLKITQANANCDRLDVLLYKVPPSQRQSSKLRVDQLKYDLRHLQTSLQTARERRQRRMQEISEREQLLNHRFTANSAQPEETRLQLDYELQHHTQLGNAHRGVDDMIASGSGILESLISQRMTLGGAHKRIQAIGSTLGLSNHTMKLIERRLVEDRRIFIGGVVVTLLIIALIIYFLVL
# B9: cnn (protein)
# chain: MNSNRTSSSHNSRNLKILNASFDVPRPPGGGNSPLPSQGRSVRELEEQMSALRKENFNLKLRIYFLEEGQPGARADSSTESLSKQLIDAKIEIATLRKTVDVKMELLKDAARAISHHEELQRKADIDSQAIIDELQEQIHAYQMAESGGQPVENIAKTRKMLRLESEVQRLEEELVNIEARNVAARNELEFMLAERLESLTACEGKIQELAIKNSELVERLEKETASAESSNEAIDSLKVELEACRKENQDLVTSIRTLKHDMKRQVRSMKEAANTMDVQRQSILLLEATIKRKEKSCGSMQKNVLNYEALIAKLNAELETMRQQNVYFRELSENLQQKEVRQLDRGVAIVQPMRMTADAGRFVWQSGTIVAQEPLPLERQSAAATSNVSVSAVRLSSGPPPDQTYPVNGHDRAKYGLLQLFAAKLDWISAVPLALGHLALKIILLAMRLHSCLQNVHIPLRANRDLGAQLADKICELQEAQEKLKERERIHEQACRTIQKLMQKLSSQEKEIKKLNQENEQSANKENDCAKTVISPSSSGRSMSDNEASSQEMSTNLRVRYELKINEQEEKIKQLQTEVKKKTANLQNLVNKELWEKNREVERLTKLLANQQKTLPQISEESAGEADLQQSFTEAEYMRALERNKLLQRKVDVLFQRLADDQQNSAVIGQLRLELQQARTEVETADKWRLECVDVCSVLTNRLEELAGFLNSLLKHKDVLGVLAADRRNAMRKAVDRSLDLSKSLNMTLNITATSLADQSLAQLCNLSEILYTEGDASHKTFNSHEELHAATSMAPTVENLKAENKALKKELEKRRSSEGQRKERRSLPLPSQQFDNQSESEAWSEPDRKVSLARIGLDETSNSLAAPEQAISESESEGRTCATRQDRNRNSERIAQLEEQIAQKDERMLNVQCQMVELDNRYKQEQLRCLDITQQLEQLRAINEALTADLHAIGSHEEERMVELQRQLELKNQQIDQLKLAHSTLTADSQITEMELQALQQQMQEIEQLHADSVETLQSQLQKLKLDAVQQLEEHERLHREALERDWVALTTYQEQAQQLLELQRSLDYHQENEKELKQTLVENELATRALKKQLDESTLQASKAVMERTKAYNDKLQLEKRSEELRLQLEALKEEHQKLLQKRSNSSDVSQSGYTSEEVAVPMGPPSGQATTCKQAAAAVLGQRVNTSSPDLGIESDAGRISSVEVSNAQRAMLKTVEMKTEGSASPKAKSEESTSPDSKSNVATGAATVHDCAKVDLENAELRRKLIRTKRAFEDTYEKLRMANKAKAQVEKDIKNQILKTHNVLRNVRSNMENEL
# B10: Os-C (protein)
# chain: MGFHMGRQLLLSGFLLVMLQMVTQTQARPQDVITVAGEETEVVIKREGDDDGDDDDSSSEETVEDSEESRRRRREVNTDNTPSARAVIPGEQVVPILLEAILPSVDAAGDRFARSVQFLKNLTPGSELFAVEKNE
# B11: pho (protein)
# chain: MAYERFGIILQSEQYDEDIGNTKVNQKMNEGNHYDLHRKNAFDRIIHSESKKGDNVINYNIHENDKIKAADNIFSSKLKMNPNMSYEMNINCFKNIGYGENQETSKVLTNSLSNNDINTEESGVVDKNSPFLTLGTTILNSNGKSRRWEQKLVHIKTMEGEFSVTMWASGISDDEYSGSDQIVGASDLLKGKEEFGIDGFTSQQNKEYQKMESKFTNAQTLEMPHPISSVQIMDHLIKERGNLSQENNISERILSKTTLSFEEPILLPDSSSIELVNETAAMTINNHRTLSNHTGNTGDLHALPSSVPFRIGLHEGQVNDCLSTISQSTHQDNTDSTGCGEMNLSEVTVSYTNDKKIACPHKGCNKHFRDSSAMRKHLHTHGPRVHVCAECGKAFVESSKLKRHQLVHTGEKPFQCTFEGCGKRFSLDFNLRTHVRIHTGDRPFVCPFDACNKKFAQSTNLKSHILTHAKAKRNTSISGKSGCSNAESNSQSEDTSANYVKVELQDSVTENHVPFVVYAD
# B12: MED19 (protein)
# chain: MMSNYGNMMDSPKSSPHGGGRSPVVARQDSSGTLKTTISLGKTPTIIHTGPFYSMKEPPAKAELTGDKDLMTEYGLHHTLTKFKEKKFKESLASFLQNIPGINDLITHPVENSTLRSVIEKPPIGGKELLPLTPVQLAGFRLHPGPLPEQYRTTYVTPARKHKNKHKKQKHKDGVTTGQESTLLDSAGLETYEKKHKKQKRHEDDKERKKRKKEKKRKKKNQSPEPGVGLLPGGASLGGAAGVMGATSLGSLGGGPGGPGLSSLSASMGPGVVGNMNSFSSSMQMQQQQQMPMQQQQMSSGGLLGSVLGTSGGPGGGGGGGGGGGGGVGGSLLMSQF
# B13: mgr (protein)
# chain: MTGIMDSVEMPKLPENQKTFAGIPEAVFLEEIDTFMSQPENENCEKVLQRLDEQHGKYRFMACNLEARRRKLKSQIPDLERSLEMVNVLRKEDEERETQFLLSDQVFIKTLVPPTKTVYLWLGASVMLEYPLDEAEALLNQNITSAVGNLKSVEHDQDFLRDQITTTEVNMARVYNWGVKKRQAATKTTATTPS
# B14: RpS20 (protein)
# chain: MAAAPKDIEKPHVGDSASVHRIRITLTSRNVRSLENVCRDLINGAKNQNLRVKGPVRMPTKTLRITTRKTPCGEGSKTWDRFQMRIHKRIIDLHSPSEIVKKITSINIEPGVEVEVTIAN
# Legend:
# Experiment in all cases: MAPPIT interaction score (arbitrary units); higher = stronger binary interaction signal, active = hit call of the paper
# [1] = biological target: EMC2B; settings: MAPPIT configuration: N-C; pair source set: Lit-BM-16
# [2] = biological target: Drat; settings: MAPPIT configuration: N-N; pair source set: RRS
# [3] = biological target: E(spl)m4-BFM; settings: MAPPIT configuration: N-C; pair source set: RRS
# [4] = biological target: Dysb; settings: pair source set: Lit-BM-16
# [5] = biological target: E(z); settings: pair source set: Lit-BM-16
# [6] = biological target: Eato; settings: MAPPIT configuration: N-N; pair source set: Lit-BS-16
# [7] = biological target: eIF3m; settings: pair source set: Lit-BM-16
# [8] = biological target: pnr; settings: MAPPIT configuration: N-N; pair source set: DPIM
# [9] = biological target: Dpm3; settings: MAPPIT configuration: N-C; pair source set: screen_3
# [10] = biological target: Eglp4; settings: MAPPIT configuration: N-C; pair source set: screen_3
# [11] = biological target: Faf2; settings: MAPPIT configuration: N-C; pair source set: screen_4
# [12] = biological target: RIC-3; settings: MAPPIT configuration: N-C; pair source set: screen_4
# [13] = biological target: Fatp3; settings: MAPPIT configuration: N-N; pair source set: Curagen_low_conf
# [14] = biological target: Dpit47; settings: pair source set: RRS
# [15] = biological target: Vps51; settings: MAPPIT configuration: N-N; pair source set: Curagen_high_conf
# [16] = biological target: Doc1; settings: MAPPIT configuration: N-C; pair source set: screen_3
# [17] = biological target: Elal; settings: MAPPIT configuration: N-N; pair source set: Finley_Y2H
# [18] = biological target: EndoB; settings: MAPPIT configuration: N-N; pair source set: screen_2
# 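Note: HEK293T cells with Epo stimulation, STAT-responsive firefly luciferase reporter, fold induction versus unstimulated cells divided by the larger fold induction of two negative controls lacking either bait or prey.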
binder,measurement,setting,value
B1,MAPPIT interaction score,[1],-4.28
B2,MAPPIT interaction score,[2],0.229
B3,MAPPIT interaction score,[3],0.917
B4,MAPPIT interaction score,[4]; MAPPIT configuration: N-C,-2.54
same,MAPPIT interaction score,[4]; MAPPIT configuration: N-N,0.529
B5,MAPPIT interaction score,[5]; MAPPIT configuration: N-C,0.709
same,MAPPIT interaction score,[5]; MAPPIT configuration: N-N,3.05 (active)
B6,MAPPIT interaction score,[6],0.224
same,MAPPIT interaction score,[7]; MAPPIT configuration: N-C,3.45
same,MAPPIT interaction score,[7]; MAPPIT configuration: N-N,5.78 (active)
same,MAPPIT interaction score,[8],-0.504
B7,MAPPIT interaction score,[9],0.481
B8,MAPPIT interaction score,[10],0.261
same,MAPPIT interaction score,[11],2.2
same,MAPPIT interaction score,[12],-0.382
B9,MAPPIT interaction score,[13],-0.429
B10,MAPPIT interaction score,[14]; MAPPIT configuration: N-C,1.62
same,MAPPIT interaction score,[14]; MAPPIT configuration: N-N,0.00721
same,MAPPIT interaction score,[15],-0.071
B11,MAPPIT interaction score,[5]; MAPPIT configuration: N-C,0.498
same,MAPPIT interaction score,[5]; MAPPIT configuration: N-N,0.583
B12,MAPPIT interaction score,[16],-0.0798
B13,MAPPIT interaction score,[17],0.515
B14,MAPPIT interaction score,[18],3.62 (active)
